From PMC8384837, “Expanding the binding specificity for RNA recognition by a PUF domain” come the findings set out here.

The target in this experiment is PUM1 PUF domain R5-RQA (Homo sapiens, UniProt Q14671 828-1176, C1007R;R1008Q;Q1011A). Description: yeast three-hybrid, YBZ-1, SC-Leu-His + 0.5 mM 3-AT, 4 days. The following applies: tags: N-Gal4 AD-HA kept; label: inside an RPR1-promoter hybrid RNA with tandem MS2 sites; ssRNA. Summed up:
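A centromeric plasmid in strain YBZ-1 co-expressed Pumilio-1 PUF domain libraries, randomized at the three base-contacting residues of each repeat, with matching RNA elements; the strain carries a LexA–MS2 coat fusion and a HIS3 reporter. After four days on SC-Leu (input) or SC-Leu-His + 0.5 mM 3-AT (selection), the repeat regions were PCR-amplified and Illumina-sequenced. The interaction score is the log change in variant frequency from input to selection, using log2 and a pseudocount of 1 where absent.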
With “GGCUAGAACUAGUGGAUCCCCCGGCGCCCGGCGGCUCGAGCCCGGGUAAGUGUUAAUAGUCUGCAUGCCGCCGGGCGCCAUGCCUGCAGGUCGACUCUAGAAAACAUG”, the binding signal was 5.37 log2 enrichment (interaction score). For “GGCUAGAACUAGUGGAUCCCCCGGCGCCCGGCGGCUCGAGCCCGGGUAAGUGUCAAUAGUCUGCAUGCCGCCGGGCGCCAUGCCUGCAGGUCGACUCUAGAAAACAUG”, the binding signal was 4.83 log2 enrichment (interaction score).

Regarding “GGCUAGAACUAGUGGAUCCCCCGGCGCCCGGCGGCUCGAGCCCGGGUAAGUGUGAAUAGUCUGCAUGCCGCCGGGCGCCAUGCCUGCAGGUCGACUCUAGAAAACAUG”, the binding signal is 0.37 log2 enrichment (interaction score).
